Source: PubChem BioAssay (NCATS)
“And” between values parts separate entries of the source, which are not always exact repeats. Equal entries are not always repeated. Records with an inconclusive call do not appear. Entries that show only a call come without a potency. More than one record can exist for a structure, and the calls need not agree. The source made the active and inactive calls. The call rests on the fitted dose curve; in most records, active means well fitted inhibition curve with a large enough effect; inconclusive means small, poorly fitted or top-dose-only effect; inactive means no such curve, though single readings can be large or run the other way.

Test: qHTS assay for measurement of the activity of small molecule inhibitors on Zika virus induced Caspase-3 activity in human iPSC derived neural progenitor cells (hNPCs) (AID 1224857); further: nearly all actives have a fitted effect of over 65% in size
Settings: hNPCs ZIKV-induced caspase-3/7, Caspase-Glo luminescence, 6 h; series mostly up to 45.7 µM
In short: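 In medium with heparin 2 ug/ml and cyclopamine 2 uM, hNPCs (350 cells/well) received compound for one hour and then Zika virus at 2 FFU/cell; caspase activity was measured by Caspase-Glo 3/7 luminescence 6 h post-infection.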
Potency means the concentration at half of the fitted maximal effect.

SMILES	Potency
CC(C)OC(=O)C(C(=O)OC(C)C)=C1SC=CS1	inactive
CCOC(=O)[C@H](CCc1ccccc1)N[C@H]1CCc2ccccc2N(CC(=O)O)C1=O	inactive
S=P(N1CC1)(N1CC1)N1CC1	inactive
Nc1nc(F)nc2c1ncn2[C@@H]1O[C@H](CO)[C@@H](O)[C@@H]1O	inactive
CNS(=O)(=O)CCc1ccc2[nH]cc(C3CCN(C)CC3)c2c1	inactive
CC1CC2C3CCC4=CC(=O)C=C[C@]4(C)[C@@]3(F)[C@@H](O)C[C@]2(C)[C@@]1(O)C(=O)CO (some centres not stated)	inactive
Nc1nc(=S)c2[nH]cnc2[nH]1	inactive
Cc1nnc(NS(=O)(=O)c2ccc(N)cc2)s1	inactive
Cc1c(-c2ccc(O)cc2)n(Cc2ccc(OCCN3CCCCCC3)cc2)c2ccc(O)cc12	inactive
O=S(=O)(O)CCS	inactive
CCCCc1oc2ccc(NS(C)(=O)=O)cc2c1C(=O)c1ccc(OCCCN(CCCC)CCCC)cc1	inactive
COc1cc([C@@H]2c3cc4c(cc3[C@H](O)[C@H]3COC(=O)[C@H]23)OCO4)cc(OC)c1OC	inactive
O=C(NCC1CN(c2ccc(N3CCOCC3=O)cc2)C(=O)O1)c1ccc(Cl)s1 (configuration not stated)	inactive
NC(=O)N1c2ccccc2CC(=O)c2ccccc21	inactive
CC(=O)[C@H]1CC[C@H]2[C@@H]3CCC4=CC(=O)CC[C@]4(C)[C@H]3CC[C@]12C	inactive
Cc1onc(-c2ccccc2Cl)c1C(=O)N[C@@H]1C(=O)N2[C@@H]1SC(C)(C)[C@@H]2C(=O)O	inactive
Cc1cccc(Nc2ccncc2S(=O)(=O)NC(=O)NC(C)C)c1	inactive and 18.7 µM (active)
CCn1cc(C(=O)O)c(=O)c2cc(F)c(N3CCN(C)CC3)cc21	inactive
CCCc1nc(C)c2c(=O)[nH]c(-c3cc(S(=O)(=O)N4CCN(CC)CC4)ccc3OCC)nn12	inactive

SMILES	Potency
O[C@@H](CNC[C@H](O)[C@H]1CCc2cc(F)ccc2O1)[C@@H]1CCc2cc(F)ccc2O1	inactive
CN1CCN(c2c(F)cc3c(=O)c(C(=O)O)cn(CCF)c3c2F)CC1	inactive
CS(=O)(=O)c1ccc([C@@H](O)[C@@H](CO)NC(=O)C(Cl)Cl)cc1	inactive
N[C@@H](Cc1ccc(O)c(O)c1)C(=O)O	inactive
CC(C)NCC(O)c1ccc(NS(C)(=O)=O)cc1 (configuration not stated)	inactive
CNNCc1ccc(C(=O)NC(C)C)cc1	inactive
CC(=O)CC(c1ccccc1)c1c(O)c2ccccc2oc1=O (configuration not stated)	inactive and 23.5 µM (active)
O=C(O)c1cc(=O)[nH]c(=O)[nH]1	inactive
O=c1cc(O)c(Cl)c[nH]1	inactive
COc1ccc(C(=O)CC(=O)c2ccc(C(C)(C)C)cc2)cc1	inactive
CCN(CC)CC#CCOC(=O)C(O)(c1ccccc1)C1CCCCC1 (configuration not stated)	inactive
CN(CCOc1ccc(CC2SC(=O)NC2=O)cc1)c1ccccn1 (configuration not stated)	inactive
C[C@@H]1C[C@H]2[C@@H]3CCC4=CC(=O)C=C[C@]4(C)[C@@]3(Cl)[C@@H](O)C[C@]2(C)[C@@]1(OC(=O)c1ccco1)C(=O)CCl	inactive
COCCCOc1cc(C[C@@H](C[C@H](N)[C@@H](O)C[C@H](C(=O)NCC(C)(C)C(N)=O)C(C)C)C(C)C)ccc1OC	inactive
CC(C)(C)C(=O)OCOP(=O)(COCCn1cnc2c(N)ncnc21)OCOC(=O)C(C)(C)C	inactive
NC(=O)c1cccnc1	inactive
O=S(=O)(c1cccc2cnccc12)N1CCCNCC1	inactive
Oc1c(Cl)cc(Cl)c2cccnc12	inactive
